# Experimental data taken from PubChem BioAssay (NCI).
# About 79,000 compounds went through this panel and 15% of them were active in at least one assay; those are over-represented in the sample as a whole. Values without a mark were called inactive. The source made the active and inactive calls. Cut-off read from the data, not from the text of the source: active = growth inhibition above about 70%; inactive = the rest.
# How the values were obtained:
# [1] = NCI Yeast Anticancer Drug Screen. Data for the rad50 strain (AID 155);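 note: 0% = growth of vehicle-only cultures of the same strain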; conditions: S. cerevisiae rad50 strain growth inhibition; at 50.0 µM; hits give high values
# In short: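 Compounds were tested on a yeast strain with an engineered DNA damage repair alteration; the reported value is growth inhibition normalised to vehicle treatment.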
# [2] = NCI Yeast Anticancer Drug Screen. Data for the mec2-1 strain (AID 157); conditions: S. cerevisiae mec2-1 strain, at 50.0 µM, hits give high values
# In short: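 Cells of the genetically defined mec2-1 yeast strain are incubated with test compound. Inhibition of growth is calculated against vehicle-treated controls.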
# [3] = NCI Yeast Anticancer Drug Screen. Data for the sgs1 mgt1 strain (AID 161);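 note: 0% = growth of cultures given vehicle only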; conditions: S. cerevisiae sgs1 mgt1 strain, at 50.0 µM, hits give high values
# In short: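 Genetically altered yeast, compound exposure, growth inhibition relative to vehicle.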
# [4] = NCI Yeast Anticancer Drug Screen. Data for the cln2 rad14 strain (AID 165);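 note: 0% = growth equal to vehicle treated cultures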; conditions: S. cerevisiae cln2 rad14 strain, at 50.0 µM, hits give high values
# In short: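 The screen exposed genetically defined yeast (cln2 rad14) to test compounds and scored growth inhibition relative to vehicle-treated controls.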
# [5] = NCI Yeast Anticancer Drug Screen. Data for the bub3 strain (AID 167); conditions: S. cerevisiae bub3 mutant strain, at 50.0 µM, hits give high values
# In short: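 Growth of a checkpoint-deficient yeast mutant is measured after compound exposure. Values represent inhibition relative to vehicle.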
# [6] = NCI Yeast Anticancer Drug Screen. Data for the mlh1 rad18 strain (AID 175); conditions: S. cerevisiae mlh1 rad18 strain growth inhibition; at 50.0 µM; hits give high values
# In short: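 Compound-treated yeast growth, normalised to vehicle controls. Strain bears defined DNA repair mutations.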
Compound,growth inhibition [1],growth inhibition [2],growth inhibition [3],growth inhibition [4],growth inhibition [5],growth inhibition [6]
Oc1ccc(-c2nc(-c3cccnc3)c(-c3ccc(Cl)cc3)[nH]2)cc1,3.25%,-19.2%,19.9%,12.8%,39.6%,81.7% (active)
CC1=NC(=Cc2ccccc2O)C(=O)N1n1c(-c2ccccc2)nc2ccccc2c1=O,22.4%,17.7%,51.5%,16.6%,42.5%,44.5%
C=CCSC(=S)NC,-6.2%,-7.5%,-2.7%,10.2%,-0.9%,8.4%
CC1S(=O)(=O)OCCCOS1(=O)=O,-22.8%,-19.2%,-9.95%,-13.2%,-2.45%,-17.6%
[O-][n+]1c2ccc(Cl)cc2nc2ccc(Cl)cc21,-9.35%,-10.9%,-8.25%,-27.4%,1.45%,-4.6%
Nc1nc2c(ncn2C2OC(CO)C3OP(=O)(O)OC32)c(=O)[nH]1 (stereo unspecified),-8.5%,-5.1%,-19.4%,-29.4%,0.2%,-15.8%
CCOC(=O)OCCOCCOC(=O)OCC,-2.25%,-14.2%,-30.8%,19.2%,-2.65%,25.8%
CCOC(=O)C(C)(C)O,18.8%,14%,1.05%,-35.9%,9.05%,19.2%
CCN(CC)C(=O)Cc1[nH][nH]c(=O)c1C(=O)N(CC)CC,-31.9%,2.45%,-42.9%,-7.6%,-28.6%,-41.3%
Cc1noc(NC2=CC(=O)C(=O)c3ccccc32)c1C,34.8%,8.45%,40.8%,8%,28.6%,42.7%
O=C1COC(=O)N1,-6.85%,-22.4%,-3.45%,-3.35%,0.2%,8.25%
CCC1NC(N=Nc2ccc([N+](=O)[O-])cc2)(P(=O)(OC(C)C)OC(C)C)OC1=O (stereo unspecified),44.5%,-43.5%,16.1%,-15.8%,17.5%,10.8%
CC(/C=C/C=C(\C)C(=O)O)=C\C=C\C=C(C)\C=C\C=C(/C)C(=O)O,-0.8%,-21%,3.7%,6.6%,-9.05%,17.9%
CS(=O)(=O)N1CC(CCl)c2ccc(NO)cc21 (stereo unspecified),43.5%,27.9%,24.9%,17.3%,0.45%,-32.4%
Cc1cc(C)c(Cc2c(C)cc(C)cc2C)c(C)c1,14.8%,-25.6%,7.25%,-2.85%,23.9%,13.9%
O=C(Nc1ccc(Cl)cc1)Nc1nnc(-c2cccc(-c3nnc(NC(=O)Nc4ccc(Cl)cc4)o3)c2)o1,39.1%,34.3%,36.4%,21.7%,-3.5%,14%
Cc1cccc(C)c1NC(=S)/N=C/C1=C(O)c2ccccc2C1=O,-36.8%,-17.2%,-10.2%,13.8%,-7.5%,23.6%
O=C(C[n+]1ccncc1)c1ccccc1,-20.8%,-18.7%,-6.35%,-6.25%,-10.2%,2.65%
Oc1ccccc1C=NCCCN=Cc1ccccc1O,12.4%,0.25%,36.5%,15.5%,48.8%,21.5%
CC(C)=CCC/C(C)=C/CC/C(C)=C/C1CCC(=O)C1(C)C (stereo unspecified),5%,-38.4%,-43.2%,-16.6%,-33.3%,-8.35%
c1ccc(-c2cc3c4ccccc4ccn3c2)cc1,15.2%,10.2%,20.2%,3.65%,-2.95%,-5.95%

Compound,growth inhibition [1],growth inhibition [2],growth inhibition [3],growth inhibition [4],growth inhibition [5],growth inhibition [6]
CN(C)CC(O)c1ccc(Cl)c2ccccc12 (stereo unspecified),3.95%,-20.9%,-31.9%,-30.1%,-8.7%,1.75%
O=C(ON=C1c2ccccc2C(Br)C(Br)c2ccccc21)c1ccccc1 (stereo unspecified),38%,16.9%,35.7%,17.6%,49%,30.6%
CC[N+]1(C)CC2CCC1C2 (stereo unspecified),4.55%,17.1%,14.5%,-39.9%,5.85%,-11.8%
CCNC(=O)COc1ccc(Br)cc1Br,-3.7%,-5.2%,-3.8%,11.2%,8.4%,15.2%
COc1cc2c[n+]3ccc4ccccc4c3c(N)c2cc1OC,16%,-8.2%,-10.6%,15.8%,5.9%,-4.85%
CC(=O)OCCC12CCC(CC1Cl)C2(C)C (stereo unspecified),-1.45%,-9.7%,9.85%,24.7%,-3.05%,-3.55%
CN(C)Cc1ccc2ccccc2c1,0.2%,7.1%,9.95%,-39.1%,6.85%,-14.3%
O=c1ccn(/C=C\c2nc3ccccc3[nH]c2=O)c(=S)[nH]1,-37.8%,-27.3%,-35.9%,13.7%,-17.5%,-40.4%
COC(=O)c1cc(C)ccc1/C=C1\Cc2c(C)cc(C)cc2C1=O,-12.2%,-25.8%,-6.85%,-30.6%,-46.1%,-39.6%
Cc1noc(NS(=O)(=O)c2ccc(NC(=S)/N=C/C(C(=O)c3ccccc3)=C(\O)c3ccccc3)cc2)c1C,10.7%,0.55%,18.7%,-7.4%,-5.15%,13.7%
O=C1c2ccc([N+](=O)[O-])cc2C(=O)N1CCBr,27.4%,-13.2%,16.6%,-10.2%,31.7%,13.1%
Cc1cccc(Cl)c1NC1=NCCN1C(=O)CC(=O)c1ccccc1,54.1%,-9.2%,1.1%,12.8%,2.05%,32.7%
CC(/C=N\Nc1ccc([N+](=O)[O-])cc1)=N/N=C(N)N,8.35%,-2.9%,9.55%,-10.9%,3.1%,18.7%
COc1cc(/C=C/Cc2cc3c(cc2OCCO)OCO3)cc(OC)c1OC,-1.05%,0.3%,7.6%,-11.7%,-4.65%,19.6%
c1ccc(C(c2ccc3c(c2)CCCC3)C(c2ccccc2)(c2ccccc2)c2ccccc2)cc1 (stereo unspecified),-0.05%,-0.05%,4.7%,16.5%,-3.65%,25.4%
Cn1c(=O)c2n[nH]nc2n(C)c1=O,7.25%,-0.5%,-0.35%,-11.7%,-14.8%,15.8%
N=N/C(=C\c1c(O)[nH]c2ccccc12)c1ccccc1,-7.35%,13.6%,34.2%,-35.2%,57.3%,-8.75%
O=C(NC(Cc1c[nH]c2ccccc12)(C(=O)O)C(=O)O)OCc1ccccc1,23.1%,15.1%,18.7%,29.1%,2.1%,17.8%
Cc1[nH]n(C(=N)N)c(=O)c1CCO,-7.15%,11.6%,-18.6%,-6.35%,2%,-50.7%
CCOc1ccc(OCC)c(C(=O)CCC(=O)Nc2ccc(Br)cc2)c1,-8.9%,-2.9%,-8.3%,-12.8%,1.45%,-6.75%
